Experimental data from ChEMBL document CHEMBL1201862, “PubChem BioAssay data set” (2004).
Screen size: about 55,000 sequences; about 3,800 (6.9%) were called active. Rule as the data show it: active = GI50 up to about 1.1 µM and inactive = higher. The list is a sample of the results. Entries with a potency or affinity are not part of this list.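 Protocol summary: plate cells (96-well), add compound at 5 concentrations, incubate 48 h, interpolate endpoints linearly. GI50 is the concentration that inhibits growth by half.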

What follows are substances tested on CAKI-1 (assay: NCI tumour cell line growth inhibition, 48 h).

| Substance | GI50 |
| --- | --- |
| [Bis(aminomethyl)pentamethylenesilane]dichloropaltinum(II), CHEMBL2146202 | 2.26 µM |
| [Bis(aminomethyl)tetramethylenesilane]tetrachloropaltinum(IV), CHEMBL2146189 | 5.92 µM |
| [Bis(aminomethyl)diethylsilane]tetrachloroplatinum(IV), CHEMBL2146203 | 4.06 µM |
| [Bis(aminomethyl)ethylmethylsilane]tetrachloroplatinum(IV), CHEMBL2146192 | 1.19 µM |
| CISPLATIN, CHEMBL11359 | 1.99 µM |
| [Bis(aminomethyl)dimethylsilane]tetrachloroplatinum(IV), CHEMBL2146190 | 4.05 µM |
| [Bis(aminomethyl)dimethylsilane]dichloroplatinum (II), CHEMBL2146201 | 12 µM |
| [Bis(aminomethyl)pentamethylenesilane]tetrachloropaltinum(IV), CHEMBL2146204 | 2.14 µM |
| mu-(1,7-nanodiamine-N,N')bis-(cis-aminedichloroplatimum (II)), CHEMBL2146215 | 50.6 µM |
| [Bis(aminomethyl)tetramethylenesilane]dichloropaltinum(II), CHEMBL2146205 | 13.6 µM |
| cis-Bis[[(trimethylsilyl)methyl]amino]tetrachloroplatinum(IV), CHEMBL2146191 | 11.9 µM |
